{"source": "PubChem BioAssay (NCI)", "note": "Compounds without any hit were thinned out: in the full panel of roughly 79,000, 15% have a hit. Values without a mark were called inactive. Activity calls are given as the source filed them. Rule as the data show it: active = growth inhibition above about 70%; inactive = the rest.", "data": [{"test": "NCI Yeast Anticancer Drug Screen. Data for the rad50 strain (AID 155);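 also: 0% = growth of vehicle-only cultures of the same strain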", "details": "S. cerevisiae rad50 strain growth inhibition; at 5.0 µM (retest, dose inferred, filed as 0.5); hits give high values", "outline": "(§1)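 Inhibition values express reduced yeast growth in compound-treated cultures relative to vehicle-treated controls.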", "values": [{"smiles": "CCCN1C(=O)c2ccccc2C1=O", "growth inhibition": "9%"}, {"smiles": "CCC(CC)COC(=O)c1ccc(O)c(O)c1", "growth inhibition": "-6%"}, {"smiles": "COc1ccc(C2SCC(=O)N2c2nncs2)cc1", "note": "(stereo not given)", "growth inhibition": "-1%"}, {"smiles": "O=NN(CCCl)C(=O)Oc1cc(Cl)c(Cl)cc1Cl", "growth inhibition": "71% (active)"}, {"smiles": "O=C(c1ccccc1)c1ccccc1S(=O)(=O)Nc1ccccc1", "growth inhibition": "-5%"}, {"smiles": "O=S(O)CCCCCSSc1ccccc1", "growth inhibition": "-1%"}, {"smiles": "Cc1ccc(C)c(N2C(=O)C(=O)C(c3nc4ccccc4o3)/C(=N\\NC(=O)c3ccccc3O)C2=O)c1", "note": "(stereo not given)", "growth inhibition": "6%"}, {"smiles": "Nc1ccc2ccccc2c1Cc1c(O)ccc2ccccc12", "growth inhibition": "9%"}, {"smiles": "CN(C)CCC(=O)C(=Cc1cc(Cl)cc(Cl)c1)C(=O)CCN(C)C", "growth inhibition": "2%"}, {"smiles": "COC(=O)c1c(C(N)=O)c(C)n(NC(=O)c2ccccc2)c1C", "growth inhibition": "-6%"}, {"smiles": "O=C(O)/C(=C/c1c(O)ccc2ccccc12)c1csc(-c2nc(/C(=C\\c3c(O)ccc4ccccc34)C(=O)O)cs2)n1", "growth inhibition": "74% (active)"}, {"smiles": "O=C(O)c1c2c(cc3c1CC1(Cc4cc5c(cc4C1=O)CCC5)C3)CCC2", "note": "(stereo not given)", "growth inhibition": "67%"}, {"smiles": "CCc1cccc(C(C)(C)C)c1NC(=S)N/C=C(\\c1ccccc1)S(=O)Cc1ccccc1", "note": "(stereo not given)", "growth inhibition": "2%"}, {"smiles": "O=[N+]([O-])c1ccc(N/N=C/COCCO)c([N+](=O)[O-])c1", "growth inhibition": "2%"}, {"smiles": "O=C(O)CSc1nc(-c2ccccc2)c(-c2ccccc2)n1-c1ccccn1", "growth inhibition": "1%"}, {"smiles": "C[C@]12CCC(=O)C=C1CC[C@@H]1[C@@H]2[C@@H](O)C[C@@]2(C)[C@H]1CC[C@]2(O)C(=O)COC(=O)C1CCCC1", "growth inhibition": "-7%"}, {"smiles": "C[C-](O)O.O/C(=C\\[C-](O)c1ccccc1)c1ccccc1.O/C(=C\\[C-](O)c1ccccc1)c1ccccc1.[Nd+3]", "note": "(stereo not given)", "growth inhibition": "36%"}, {"smiles": "[Cl][Pt+2]([Cl])([Cl])[Cl].[NH-]CC1(C[NH-])CCCC1", "growth inhibition": "86% (active)"}, {"smiles": "CSc1ccc2c(c1)S[S@@](=O)N2", "growth inhibition": "-5%"}, {"smiles": "O=S=C(c1ccccc1)N(Cc1ccccc1)Cc1ccccc1", "growth inhibition": "-1%"}, {"smiles": "NNc1c(Cl)c(F)c(Cl)c(F)c1Cl", "growth inhibition": "13%"}, {"smiles": "Cc1ccc(C)c(N2C(=O)C(=O)C(c3nc4ccccc4o3)C(=O)C2=O)c1", "growth inhibition": "38%"}, {"smiles": "NC(=S)N/N=C/c1ccc(Cl)s1", "growth inhibition": "-5%"}, {"smiles": "O=c1[nH]ccc(CNC23CC4CC(CC(C4)C2)C3)c1O", "growth inhibition": "5%"}, {"smiles": "CN(C)CCSc1cc(-c2ccccc2)c2ccccc2n1", "growth inhibition": "-7%"}]}, {"test": "NCI Yeast Anticancer Drug Screen. Data for the rad50 strain (AID 155)", "details": "S. cerevisiae rad50 strain growth inhibition; at 50.0 µM (retest, dose inferred, filed as 5.0); hits give high values", "outline": "as §1", "values": [{"smiles": "O=[N+]([O-])c1cccc(S(=O)(=O)N/N=C/c2cc(I)cc([N+](=O)[O-])c2O)c1", "growth inhibition": "6%"}, {"smiles": "COc1cc(N=Nc2cccc(S(N)(=O)=O)c2)c2ccccc2c1N", "growth inhibition": "98% (active)"}, {"smiles": "O=S(=O)(c1ccc(O)cc1)c1ccc(Cl)cc1", "growth inhibition": "38%"}, {"smiles": "C[N+](C)=c1ccc2nc3c(cc(NCCCNc4cc5oc6cc(=[N+](C)C)ccc-6nc5c5ccccc45)c4ccccc43)oc-2c1", "growth inhibition": "79% (active)"}, {"smiles": "CC(C)(C)C(=O)/C=C/c1ccc2ccccc2n1", "growth inhibition": "-119%"}, {"smiles": "CSc1ccc(/C=N/NC(N)=S)cc1", "growth inhibition": "-19%"}, {"smiles": "CN(C)c1ccc(/C=C(\\C#N)c2c(F)cccc2F)cc1", "growth inhibition": "-2%"}, {"smiles": "O=C(/C=C\\c1ccccc1)N1c2ccccc2CC1c1c[nH]c2ccccc12", "note": "(stereo not given)", "growth inhibition": "11%"}, {"smiles": "COc1cccc(C2c3cc4c(cc3OC(Nc3ccccc3)C2C)OCO4)c1O", "note": "(stereo not given)", "growth inhibition": "97% (active)"}, {"smiles": "CC(/C=C/c1cccs1)=N\\C(=S)NC(N)=S", "growth inhibition": "0%"}, {"smiles": "C=C1C(=O)O[C@H]2[C@H](OC(C)=O)[C@@H](C)CCC/C(C)=C/CC[C@@]3(C)O[C@@H]3C[C@@H]12", "growth inhibition": "99% (active)"}, {"smiles": "CC(=O)O/C=C\\COC(C)=O", "growth inhibition": "4%"}, {"smiles": "Cn1cc(NC(=O)c2cc(NC(=O)CCCCCCCCC(=O)Nc3cc(C(=O)Nc4cc(C(=O)NCCC(N)N)n(C)c4)n(C)c3)cn2C)cc1C(=O)NCCC(=N)N", "growth inhibition": "98% (active)"}, {"smiles": "CCCCCCCNCCCCCC", "growth inhibition": "92% (active)"}, {"smiles": "Cc1ccc(S(=O)(=O)N(c2ccccc2-c2ccccc2)C(C)C(=O)O)cc1", "note": "(stereo not given)", "growth inhibition": "67%"}, {"smiles": "CCCN1C(=O)c2ccccc2C1=O", "growth inhibition": "2%"}, {"smiles": "CCC(CC)COC(=O)c1ccc(O)c(O)c1", "growth inhibition": "91% (active)"}, {"smiles": "COc1ccc(C2SCC(=O)N2c2nncs2)cc1", "note": "(stereo not given)", "growth inhibition": "5%"}, {"smiles": "O=NN(CCCl)C(=O)Oc1cc(Cl)c(Cl)cc1Cl", "growth inhibition": "98% (active)"}, {"smiles": "O=C(c1ccccc1)c1ccccc1S(=O)(=O)Nc1ccccc1", "growth inhibition": "79% (active)"}, {"smiles": "O=S(O)CCCCCSSc1ccccc1", "growth inhibition": "12%"}, {"smiles": "Cc1ccc(C)c(N2C(=O)C(=O)C(c3nc4ccccc4o3)/C(=N\\NC(=O)c3ccccc3O)C2=O)c1", "note": "(stereo not given)", "growth inhibition": "21%"}, {"smiles": "Nc1ccc2ccccc2c1Cc1c(O)ccc2ccccc12", "growth inhibition": "96% (active)"}, {"smiles": "CN(C)CCC(=O)C(=Cc1cc(Cl)cc(Cl)c1)C(=O)CCN(C)C", "growth inhibition": "98% (active)"}, {"smiles": "COC(=O)c1c(C(N)=O)c(C)n(NC(=O)c2ccccc2)c1C", "growth inhibition": "4%"}, {"smiles": "O=C(O)/C(=C/c1c(O)ccc2ccccc12)c1csc(-c2nc(/C(=C\\c3c(O)ccc4ccccc34)C(=O)O)cs2)n1", "growth inhibition": "74% (active)"}, {"smiles": "O=C(O)c1c2c(cc3c1CC1(Cc4cc5c(cc4C1=O)CCC5)C3)CCC2", "note": "(stereo not given)", "growth inhibition": "67%"}, {"smiles": "CCc1cccc(C(C)(C)C)c1NC(=S)N/C=C(\\c1ccccc1)S(=O)Cc1ccccc1", "note": "(stereo not given)", "growth inhibition": "77% (active)"}, {"smiles": "O=[N+]([O-])c1ccc(N/N=C/COCCO)c([N+](=O)[O-])c1", "growth inhibition": "20%"}, {"smiles": "O=C(O)CSc1nc(-c2ccccc2)c(-c2ccccc2)n1-c1ccccn1", "growth inhibition": "5%"}, {"smiles": "C[C@]12CCC(=O)C=C1CC[C@@H]1[C@@H]2[C@@H](O)C[C@@]2(C)[C@H]1CC[C@]2(O)C(=O)COC(=O)C1CCCC1", "growth inhibition": "-10%"}, {"smiles": "C[C-](O)O.O/C(=C\\[C-](O)c1ccccc1)c1ccccc1.O/C(=C\\[C-](O)c1ccccc1)c1ccccc1.[Nd+3]", "note": "(stereo not given)", "growth inhibition": "36%"}, {"smiles": "[Cl][Pt+2]([Cl])([Cl])[Cl].[NH-]CC1(C[NH-])CCCC1", "growth inhibition": "99% (active)"}, {"smiles": "CSc1ccc2c(c1)S[S@@](=O)N2", "growth inhibition": "55%"}, {"smiles": "O=S=C(c1ccccc1)N(Cc1ccccc1)Cc1ccccc1", "growth inhibition": "94% (active)"}, {"smiles": "NNc1c(Cl)c(F)c(Cl)c(F)c1Cl", "growth inhibition": "17%"}, {"smiles": "Cc1ccc(C)c(N2C(=O)C(=O)C(c3nc4ccccc4o3)C(=O)C2=O)c1", "growth inhibition": "98% (active)"}, {"smiles": "NC(=S)N/N=C/c1ccc(Cl)s1", "growth inhibition": "80% (active)"}, {"smiles": "O=c1[nH]ccc(CNC23CC4CC(CC(C4)C2)C3)c1O", "growth inhibition": "11%"}, {"smiles": "CN(C)CCSc1cc(-c2ccccc2)c2ccccc2n1", "growth inhibition": "90% (active)"}]}]}
